21 compounds from PubChem BioAssay can be followed below.

Assay [1] relates to XIP peptide (Xip251-270) binding. The experiment in a line: XIP fragment 251-270 binding compounds – biochemical, small-molecule microarray, fluorescence 635/667 nm, 0.1 µg/mL protein, primary screen (AID 1182). The note with it: fluorescent protein binding, 635 nm, higher = more signal, called active from +8 up or from −8 down.
The subject of a further assay is XIP peptide (Xip251-270). The assay is described as follows: compounds binding XIP fragment 251-270 – biochemical, small-molecule microarray, fluorescence 635/667 nm, 0.5 µg/mL protein, primary screen (AID 1183). The note with it: fluorescence 635 nm, higher = more signal.
A short description of assay [2]: blood-stage malaria parasite viability loss – strain 3D7, DAPI fluorescence, 100 nL, primary screen (AID 1184).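 Also: parasites grown inside human red blood cells in medium with human serum.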 The note with it: P. falciparum 3D7 growth, 3 d, higher = more signal.
The target of assay [3] is Homeobox protein Hox-A13 (Mus musculus) (UniProt Q62424). The experiment in a line: disruptors of Hoxa13 oligonucleotide interaction – biochemical, fluorescence polarization, labeled oligonucleotide, primary screen (AID 1185). The note with it: Hoxa13:DNA binding, 15 min, higher = more signal, called active from +8 up or from −8 down.

The source made the active and inactive calls.

Chain of Homeobox protein Hox-A13 (Mus musculus) (Q62424 whole entry, looked up): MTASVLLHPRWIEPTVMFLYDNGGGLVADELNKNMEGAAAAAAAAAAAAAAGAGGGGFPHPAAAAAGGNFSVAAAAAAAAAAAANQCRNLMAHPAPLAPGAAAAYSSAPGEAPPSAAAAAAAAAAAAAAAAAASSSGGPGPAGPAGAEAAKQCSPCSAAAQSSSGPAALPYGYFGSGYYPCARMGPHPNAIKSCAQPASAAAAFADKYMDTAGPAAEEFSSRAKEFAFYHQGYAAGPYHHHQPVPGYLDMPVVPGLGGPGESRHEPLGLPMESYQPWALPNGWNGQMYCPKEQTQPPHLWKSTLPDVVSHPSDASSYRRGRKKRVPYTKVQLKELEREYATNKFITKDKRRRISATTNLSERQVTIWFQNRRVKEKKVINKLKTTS

For the compound `CCOC(=O)[C@H](CC(C)C)NC(=O)CCC1CC(OC(=O)NCc2ccc3c(c2)OCO3)CC2(CCCC(COC(=O)NCC(c3ccccc3)c3ccccc3)O2)O1` (some centres undefined), the composite z-score in assay [1] is 0.717 (inactive); in the assay with XIP peptide (Xip251-270), -0.0305. Further, the z-score is -0.11 in assay [2] and -6.66 (inactive) in assay [3].
In the same order, the values of `CCOC(=O)[C@H](CC(C)C)NC(=O)CCC1CC(OC(=O)NCc2cccc3ccccc23)CC2(CCCC(COC(=O)NCCOc3ccccc3)O2)O1` (some centres undefined) are 0.761 (inactive), 0.471, -1.81 and -3.36 (inactive).
Regarding `CC[C@@H](c1ccccc1)n1c(=O)n2n(c1=O)[C@H]1[C@H](O)[C@@H]3O[C@@H]3C(=O)[C@H]1CC2`, the composite z-score was -0.144 (inactive) in assay [1] and 0.0999 in the assay with XIP peptide (Xip251-270). Further, the z-score in assay [2] was -1.22; in assay [3], -1.59 (inactive).
Regarding `CC(CCN1CCc2nc(-c3ccccc3)c(-c3ccccc3)cc2C1)=NOC[C@@H](O)COCc1ccco1`, the composite z-score in assay [1] was 1.58 (inactive); in the assay with XIP peptide (Xip251-270), 0.54. In addition, the z-score in assay [2] was 0.329; in assay [3], -5.11 (inactive).
In the same order, the values of `COC(=O)CC=C[C@@H](C)[C@@H](C=NOC[C@@H](O)[C@H]1O[C@@H]2OC(C)(C)O[C@@H]2[C@H]1O)NS(=O)(=O)c1ccc(C)cc1` are 0.0133 (inactive), -0.0003, 1.4 and 0.413 (inactive).
The corresponding values for `CCOC(=O)[C@H](CC(C)C)NC(=O)CCC1CC(OC(=O)NCc2cccc3ccccc23)CC2(CCCC(COC(=O)NCCC(C)C)O2)O1` (some centres undefined) are -0.299 (inactive), 0.434, -0.267 and -6.1 (inactive).
The corresponding values for `CO[C@H]1COC(=O)CC=C[C@@H](C)[C@H](NS(=O)(=O)c2ccc(C)cc2)COC(=O)CCC[C@@H]1C` are 0.0922 (inactive), 0.231, 1.19 and -0.499 (inactive).
For the compound `COc1ccc(O[C@H]2C=C[C@@H](c3ccccc3)O[C@@H]2COC(=O)CCC(C)=NOC[C@@H](O)[C@H]2O[C@@H]3OC(C)(C)O[C@@H]3[C@H]2O)cc1`, the values for the composite z-score (in assay [1]; with XIP peptide (Xip251-270)) were 0.162 (inactive) and -0.0871, respectively. In addition, the figures for the z-score in assay [2] and in assay [3] were 0.651 and -5.83 (inactive), respectively.
The corresponding values for `COc1ccc(COC(=O)NN=C2C[C@@H](O)[C@@H](O)[C@@H]3[C@@H]4C(=O)N(c5ccc(F)cc5F)C(=O)[C@@H]4CC[C@H]23)cc1` are 0.051 (inactive), 0.393, -1.93 and -6.79 (inactive).
In the same order, the values of `C[C@@H](ON=C1[C@H]2CCn3c(=O)n(-c4ccccc4)c(=O)n3[C@H]2[C@H](O)[C@@H]2O[C@H]12)c1cn([C@@H]2COC[C@H]2O)nn1` are -0.24 (inactive), 0.324, 0.0979 and -2.77 (inactive).
In the same order, the values of `CCOC(=O)[C@H](Cc1ccccc1)NC(=O)CCC1CC(OC(=O)NCc2cccc3ccccc23)CC2(CCCC(COC(=O)NCc3ccccc3)O2)O1` (some centres undefined) are 0.278 (inactive), 0.355, -1.41 and -1.5 (inactive).
For the compound `O=C(C=Cc1ccc2c(c1)OCO2)c1ccc(F)cc1`, the values for the composite z-score (in assay [1]; in the assay with XIP peptide (Xip251-270)) were -0.158 (inactive) and 0.629, respectively. Moreover, the values for the z-score in assay [2] and in assay [3] were -0.533 and 0.526 (inactive), respectively.
In the same order, the values of `CCOC(=O)NN=C1C[C@@H](O)[C@@H](O)[C@@H]2[C@@H]3C(=O)N(C(C)(C)C)C(=O)[C@@H]3CC[C@H]12` are -0.188 (inactive), 0.29, 0.202 and 0.772 (inactive).
In the same order, the values of `C#CCCCON=C1C[C@@H](O)[C@@H](O)[C@@H]2[C@@H]3C(=O)N(CC)C(=O)[C@@H]3CC[C@@H]12` are 0.901 (inactive), 0.555, -0.0961 and -0.918 (inactive).
As for `Cc1cc2c(nc1C)CCCN2CC(O)CN1CCCc2nc(C)c(C)cc21`, the composite z-score in assay [1] was 0.6 (inactive); in the assay on XIP peptide (Xip251-270), -0.134. For the same compound, the z-score was -0.958 in assay [2] and -3.33 (inactive) in assay [3].
In the same order, the values of `COc1ccc(COC(=O)NN=C2C[C@@H](O)[C@@H](O)[C@@H]3[C@@H]4C(=O)N(C5CCCCC5)C(=O)[C@@H]4CC[C@H]23)cc1` are -0.252 (inactive), -1.02, -0.336 and -5.48 (inactive).
The corresponding values for `CO[C@H]1COC(=O)[C@@H](Cc2ccccc2)NC(=O)[C@@H](C)COC(=O)CCC[C@@H]1C` are 0.0283 (inactive), 0.171, -0.0331 and -0.733 (inactive).
Take `Cc1ccc(S(=O)(=O)N[C@@H]2COC(=O)[C@@H](C)COC(=O)CC=C[C@H]2C)cc1`: the composite z-score was -0.21 (inactive) in assay [1] and 0.038 with XIP peptide (Xip251-270). Further, the z-score in assay [2] was 0.393; in assay [3], -0.0483 (inactive).
The corresponding values for `COC(=O)[C@H]1O[C@@H](c2c(OC)c(OC)c(C)c(OC)c2OC)[C@H](C)[C@@H](O)[C@H]1C` are 0.498 (inactive), 0.486, 0.0136 and 0.6 (inactive).
In the same order, the values of `CCN1C(=O)[C@H]2[C@H]3[C@H](O)[C@H](O)CC(=O)[C@H]3CC[C@H]2C1=O` are 0.809 (inactive), 0.453, 1.05 and 0.0412 (inactive).
Regarding `O=c1n(Cc2cc3c(cc2Cl)OCO3)c(=O)n2n1CC[C@@H]1C(=NOCc3ccccc3)[C@H]3O[C@H]3[C@@H](O)[C@@H]12`, the composite z-score in assay [1] is 0.0872 (inactive); with XIP peptide (Xip251-270), -0.0262. Besides, the values for the z-score in assay [2] and in assay [3] were 0.0783 and 0.962 (inactive), respectively.
